According to PubChem BioAssay AID686979 (National Center for Advancing Translational Sciences (NCATS), 2013):
Out of some 420,000 compounds screened, about 50,000 (12%) were called active. Roughly 26% stayed inconclusive and do not appear here. Calls follow the shape of the dose curve; as a rule, active = well fitted inhibition curve with a large enough effect; inconclusive = small, poorly fitted or top-dose-only effect; inactive = flat fitted curve, though single readings scatter. The full list was thinned out, with actives kept by preference.

experiment: qHTS for Inhibitors of human tyrosyl-DNA phosphodiesterase 1 (TDP1): qHTS in cells in presence of CPT; conditions: chicken DT40 Tdp1-/-;hTDP1 cells + 20 nM CPT, ATP luminescence, 48 h; series mostly up to 46.2 µM; activity change, negative = growth inhibition: at the top concentration; also: nearly all actives have a fitted effect of over 55% in size
Summary of the method: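 Chicken DT40 Tdp1-/- cells complemented with human TDP1, 400 cells/well, exposed to compounds plus 20 nM camptothecin for at least 48 h at 37 C; viability read as ATP content by CellTiter-Glo luminescence.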
% is scaled to controls: 0 for no effect and ±100 for the full control effect; potency is read from the fitted curve at half-maximal effect.

SMILES | activity change, negative = growth inhibition | Potency
CCOc1ccc(C2c3[nH]c4ccccc4c3CCN2Cc2cn(CC)nc2C)cc1 (configuration not stated) | -6.24% (inactive) | –
CN(C)CCN1CCN(c2cc(-c3cccc(Cl)c3)nc3ccnn23)CC1 | -95.5% (inactive) | –
CN1CCC(=O)N([C@H](CO)Cc2ccccc2)CC1 | – | inactive
CCn1c(SC(C)C(=O)Nc2ccc(N3CCOCC3)cc2)nnc1-c1ccco1 (configuration not stated) | -14.6% (inactive) | –
O=C(COc1ccc(S(=O)(=O)NCc2ccccc2)cc1)N1CCOCC1 | 0.118% (inactive) | –
CCCC(=O)n1nc(NCc2ccc(OC)cc2)nc1NCc1ccc(OC)cc1 | -3.08% (inactive) | –
Cc1ccsc1/C=N/NC(=O)Cc1cc(=O)[nH][nH]1 | -6.7% (inactive) | –
O=C(COC(=O)c1cc[n+]([O-])cc1)Nc1ccc(Cl)c(C(F)(F)F)c1 | -26% (inactive) | –
O=C(N/N=C/c1ccccc1O)/C(=C/c1ccccc1)CCO | – | 3.26 µM (active)
Cc1nc2nc(C)c(CCC(=O)N3CCN(c4ccccc4)CC3)c(C)n2n1 | -0.967% (inactive) | –
Cc1cccc(NC(=O)c2cccnc2Cl)n1 | 5.42% (inactive) | –
CCOC(=O)CSC1=Nc2ccccc2C2=NC(CCC(=O)NCc3ccc(F)cc3)C(=O)N12 (configuration not stated) | -21.9% (inactive) | –
Nc1ncnc2c1ncn2[C@@H]1O[C@H](C(=O)N2CCCN(Cc3ccccc3F)CC2)[C@@H](O)[C@H]1O | -1.31% (inactive) | –
CC(C)CCNC(=O)CC1C(=O)N(Cc2ccccc2)C(C)c2nc3ccccc3n21 (configuration not stated) | -13.9% (inactive) | –
CCOC(=O)COc1ccc(Cl)cc1C1NC(=O)NC(C)=C1C(C)=O (configuration not stated) | -12% (inactive) | –
Cc1nc2ccccc2cc1OCc1ccc(F)cc1 | – | 11.6 µM (active)
CCN(CC)c1ccc2oc(=O)c(C)nc2c1 | – | 5.17 µM (active)
CN1CCN(c2ccncc2S(=O)(=O)N2CCCC2)CC1 | 9.33% (inactive) | –
CC[C@]12c3[nH]c4ccc(OC)cc4c3CCN1C(=O)C(CC(=O)NCCN1CCOCC1)C[C@@H]2C(=O)N1CCN(C(=O)C2CC2)CC1 (some centres not stated) | -0.596% (inactive) | –
C[C@H](NC(=O)c1nc[nH]c1C(=O)N[C@@H](C)C(=O)OC(C)(C)C)C(=O)OC(C)(C)C | -25.7% (inactive) | –
CCN1C(=O)c2ccccc2Sc2ccc(NC(=O)Cc3ccc(OC)cc3)cc21 | -3.35% (inactive) | –
O=C(COc1ccc(Cl)cc1)NCCC1=CCCCC1 | -14.4% (inactive) | –
COc1ccc(C(=S)Nc2ccccc2)cc1 | -2.36% (inactive) | –
CC/C(Cc1ccccc1)=N/NC(=O)CCn1nnc2ccccc21 | 13.6% (inactive) | –
COc1ccc(/C=C/C(=O)c2cc(Br)ccc(=O)c2O)cc1 | – | 14.6 µM (active)
Nc1[nH]c(C(=O)c2ccccc2)c(-c2ccc(Br)cc2)c1C(=O)NC1CC1 | -9.96% (inactive) | –

SMILES | activity change, negative = growth inhibition | Potency
Cc1cc(C)c(C)c(S(=O)(=O)N[C@@H](C)C(=O)OC(C)C(=O)NC(N)=O)c1C (some centres not stated) | 1.29% (inactive) | –
O=C(OCCN=C1NS(=O)(=O)c2ccccc21)c1cccc([N+](=O)[O-])c1 | -30.4% (inactive) | –
Cc1nn(CC(=O)Nc2ccc(F)cc2)c(=O)c2ccccc12 | 0.617% (inactive) | –
O=C(C[C@H]1C[C@H]2c3cc(NS(=O)(=O)c4ccc(F)cc4)ccc3O[C@H]2[C@H](CO)O1)NCc1cc(F)ccc1F | – | 16.4 µM (active)
CC(C)Oc1ccc(C(=O)NCC(=O)Nc2ccc3c(c2)CCC3)cc1 | -21.7% (inactive) | –
Cc1nc2sc(C(c3ccco3)N3CCOCC3)c(O)n2n1 (configuration not stated) | -5.57% (inactive) | –
O=C(COC(=O)C1(c2ccc(F)cc2)CCCC1)N1CCNC1=O | -1.2% (inactive) | –
Cn1nnnc1SCC(=O)Nc1sccc1C(N)=O | -10.4% (inactive) | –
COc1ccc(-c2csc(Nc3ccc(O)cc3)n2)cc1 | – | 10.3 µM (active)
O=C(CN1CCN(c2ccccc2O)CC1)NC(=O)NCc1ccccc1 | -16.9% (inactive) | –
Nc1ccccc1SCc1cc([N+](=O)[O-])cc2c1OCOC2 | – | inactive
CCc1c(C)nc(N2CCN(Cc3ccccc3)CC2)[nH]c1=O | -24.7% (inactive) | –
CCOC(=O)CSc1nc2sc3c(c2c(=O)[nH]1)CC(C)(C)OC3 | -16.6% (inactive) | –
Cc1ccc(C)c(-c2nnc(NC(=O)CS(=O)(=O)c3ccccc3)o2)c1 | – | 11.6 µM (active)
Cc1cc(OC(=O)c2ccc(OC(C)C)cc2)c([N+](=O)[O-])c(=O)[nH]1 | -2.01% (inactive) | –
O=[N+]([O-])c1ccc2nc(-c3ccccn3)[nH]c2c1 | – | 0.651 µM (active)
COc1cc(C(=O)NC(=S)NCc2ccco2)cc(OC)c1OC | – | 18.4 µM (active)
CCCSc1nc2c(c(=O)[nH]c(=O)n2C)n1CCc1ccccc1 | -12.2% (inactive) | –
CC(=O)Nc1nonc1-c1nc2ccccc2n1Cc1ccccn1 | -7.68% (inactive) | –
CCc1nnc(NS(=O)(=O)c2ccc(NS(=O)(=O)c3ccccc3)cc2)s1 | -14.8% (inactive) | –
O=C(Nc1c(-c2ccc(F)cc2)nc2ccccn12)c1cccc(F)c1 | – | 20.6 µM (active)
COCCNS(=O)(=O)c1cc(-c2nn3c(C)nnc3c3ccccc23)ccc1C | -19.3% (inactive) | –
COc1ccccc1N1CC(C(=O)NCCN2C(=O)S/C(=C\c3cccnc3)C2=O)CC1=O (configuration not stated) | 4.39% (inactive) | –
CN1CCC(=NNC(=O)c2ccc(N(Cc3ccc(Cl)cc3)S(C)(=O)=O)cc2)CC1 | 4.52% (inactive) | –
Cc1ccc(N(C(=O)Cc2cccs2)C(C(=O)NCC2CCCO2)c2ccncc2)cc1 (configuration not stated) | 0.789% (inactive) | –
CCCOc1ccc(Cn2c(O)cc(=O)[nH]c2=O)cc1 | 21.5% (inactive) | –

SMILES | activity change, negative = growth inhibition | Potency
COc1ccccc1C(=O)Nn1c(-c2cccs2)nc2ccccc2c1=O | – | 18.4 µM (active)
COc1ccc2nc(SCc3ccccc3)nc(C)c2c1 | 6.25% (inactive) | –
Cc1ccnc(NS(=O)(=O)c2ccc(NC(=O)c3ccc(S(=O)(=O)N4CCOCC4)cc3)cc2)n1 | -0.712% (inactive) | –
Cn1c(N)c(C(=O)COC(=O)c2ccccc2NCc2ccco2)c(=O)n(C)c1=O | -11.2% (inactive) | –
O=C(c1cccs1)N1CCN(Cc2ccc3c(c2)OCO3)CC1 | -18.3% (inactive) | –
COc1ccc(N(Cc2cc3cc(OC)ccc3[nH]c2=O)S(C)(=O)=O)cc1 | -13.5% (inactive) | –
O=C1[C@@H](c2ccccc2)[C@@H](c2ccccc2)N1c1cccnc1 | – | 16.4 µM (active)
Oc1cccc2ccc(/C=C/c3ccc(Br)s3)nc12 | -11.9% (inactive) | –
COc1cccc(/C=N/Nc2ncc(C(F)(F)F)cc2Cl)c1O | – | 4.61 µM (active)
CCCCc1ccc(NC(=S)NCCCN2CCOCC2)cc1 | -16% (inactive) | –
Cc1ccc(CC(=O)Nc2ccc(OC(F)F)c(Cl)c2)cc1C | -0.622% (inactive) | –
CC(=O)N1CCCc2ccc(NS(=O)(=O)c3ccc(F)cc3F)cc21 | 3.45% (inactive) | –
O=S(=O)(N1CCOCC1)N1CCN(c2ccccc2F)CC1 | -7.59% (inactive) | –
OC(COCC1COc2ccccc2O1)CN1CCN(c2ccc(F)cc2)CC1 (configuration not stated) | – | 13 µM (active)
COC(=O)Cc1csc(/N=C/c2c(O)n(-c3cccc(C(F)(F)F)c3)c(=O)c3ccccc23)n1 | – | 6.51 µM (active)
CCOc1ccc2nc(N(CCN(C)C)C(=O)c3ccc4ccccc4c3)sc2c1 | -27.2% (inactive) | –
COC(=O)c1ccccc1C(=O)NCc1nc(N2CCCC2)c2cccc(C)c2n1 | 0.789% (inactive) | –
COc1ccc(-c2cnc(SCCNC(=O)c3ccc4c(c3)OCO4)[nH]2)cc1 | -10.2% (inactive) | –
CCOc1ccc(CN2CCN(Cc3ccc4cc(F)ccc4n3)CC2CCO)cc1 (configuration not stated) | -4.39% (inactive) | –
O=C(O)C1CCCN1C1=NS(=O)(=O)c2ccccc21 (configuration not stated) | 3.57% (inactive) | –
Cc1sc(C2C(C#N)=C(N)N(c3cccc(Cl)c3)C3=C2C(=O)CCC3)cc1CN1CCOCC1 (configuration not stated) | -13.7% (inactive) | –
COc1ccccc1CNc1ncncc1-c1cccnc1 | -13.3% (inactive) | –
Cc1c(C(=O)N/N=C/c2ccccc2)[nH]c2c([N+](=O)[O-])cccc12 | – | 0.651 µM (active)
O=C(CSCc1ccccc1)Nc1ccccc1 | 20.1% (inactive) | –
CO[C@@H]1[C@@H](OC(N)=O)[C@@H](O)C(Oc2ccc3c(O)c(NC(=O)c4ccc(O)c(CC=C(C)C)c4)c(=O)oc3c2C)OC1(C)C (some centres not stated) | 5.01% (inactive) | –
CC1CCN(C(=O)/C(=C\c2ccccc2F)NC(=O)c2ccccc2)CC1 | 2.66% (inactive) | –

SMILES | activity change, negative = growth inhibition | Potency
Cc1c(NC(=O)C(C)OC(=O)c2cc3c4ccccc4n(C)c3s2)c(=O)n(-c2ccccc2)n1C (configuration not stated) | -24.5% (inactive) | –
Cc1nc2ccccc2n1CC(=O)N/N=C/c1cccnc1 | 2.42% (inactive) | –
OCCNc1nc(Nc2ccc(Cl)c(Cl)c2)nc2ccccc12 | – | 18.4 µM (active)
COc1ccc(C(=O)Cc2cnn(-c3ccccc3)c2)c(O)c1 | -20.1% (inactive) | –
O=C(CN1CCN(c2ccc(O)cc2)CC1)Nc1ccc(-c2ccccc2)cc1 | -17.9% (inactive) | –
O=C(CCNS(=O)(=O)c1ccc(Br)s1)NCc1ccccc1Cl | 5% (inactive) | –
Cc1ccc(-c2nn(-c3ccccc3)cc2C(=O)Nc2cccc(S(=O)(=O)N3CCOCC3)c2)cc1 | -25.5% (inactive) | –
O=C(COc1ccccc1[N+](=O)[O-])N/N=C/c1ccc[nH]1 | 0.416% (inactive) | –
CC(=O)c1cnc(SCCN2C(=O)c3ccccc3C2=O)nc1C | -0.72% (inactive) | –
CN(Cc1cn(Cc2ccc(C(F)(F)F)cc2)nn1)C1CN(Cc2cn(Cc3ccc(C(F)(F)F)cc3)nn2)S(=O)(=O)C1 (configuration not stated) | – | 6.51 µM (active)
Cc1cccc(N2CCN(c3c(CN4CCCC4)c(=O)oc4ccccc34)CC2)c1C | -24.3% (inactive) | –
Cc1ccc(N2CC(NC(=O)Cc3cccs3)CC2=O)cc1 (configuration not stated) | -2.46% (inactive) | –
CCCS(=O)(=O)N1CCN(C(=O)c2cccs2)CC1 | -5.54% (inactive) | –
CC1(C)CCSC(/C=C/c2ccccc2)=N1 | – | 4.61 µM (active)
Cc1sc2nc(SCCO)n(-c3ccccc3)c(=O)c2c1C | – | 13 µM (active)
Nc1ccc(N=Nc2ccccc2Cl)c(N)n1 | – | inactive
Cc1ccc(Nc2nc(N3CCOCC3)nc(N3CCOCC3)n2)cc1Cl | – | 23.1 µM (active)
CCOC(=O)c1ccccc1NC(=O)c1nn(-c2ccc(OC)c(Cl)c2)c(=O)c2c1c1ccccc1n2C | 13.7% (inactive) | –
Cc1oc(-c2ccccc2Cl)[n+]([O-])c1C | – | 14.6 µM (active)
Cc1c(CCC(=O)O)c(=O)oc2cc(OCc3ccc(Br)cc3)ccc12 | -1.89% (inactive) | –
CC(=O)NS(=O)(=O)c1ccc2c(c1)Cc1cc(S(=O)(=O)NC(C)=O)ccc1-2 | -22.8% (inactive) | –
CC1(C)Oc2ccc3ccc(=O)oc3c2/C(=N/O)C1=O | 10.3% (inactive) | –
O=C(COC(=O)Cc1ccc(Br)cc1)Nc1ccc(N2CCOCC2)cc1 | -13% (inactive) | –
Nc1cc(N)nc(SCc2cccc(F)c2)n1 | 1.43% (inactive) | –
